Inhibition data for 36 compounds are collected here from ChEMBL document CHEMBL1157539, “Thousands of chemical starting points for antimalarial lead identification” (Nature, 2010).

A word on the Inhibition: it is the percentage by which the read-out fell short of the control. The low end stands for a response near the control, the high end for a response far below the control.

Residues, ends and D or L forms follow the SMILES beside them. *: point of attachment. Boc = CC(C)(C)OC(=O)*

The test system of the experiment is Plasmodium falciparum. The experiment is described as follows: GSK_TCMDC: Inhibition of Plasmodium falciparum Dd2 in whole red blood cells, using parasite LDH activity as an index of growth. Test compounds present at 2uM. The class given is functional.
For the compound `CCCCOC(=O)c1ccc(Nc2cc(C)nc3ccc(OC)cc23)cc1`, the Inhibition turned out to be 96%.
`CC(C)CNC(=O)c1cncc(-c2ccc(CNCCCc3ccccc3)cc2)c1.O=C(O)C(F)(F)F` displayed an Inhibition of 73%.
As for `Cn1cccc1CCNCc1ccc(-c2cccc(-c3nc4ccccc4[nH]3)c2)cc1.O=C(O)C(F)(F)F`, the Inhibition amounted to 66%.
Under `CCCC[C@@H](C(=O)NCc1ccccc1C(F)(F)F)N1C(=O)CCC1C(=O)Nc1ccc([N+](=O)[O-])cc1` (stereo partly specified) stands 2%; under `CCn1c(-c2nc(-c3ccnc(N4CCN(C)CC4)c3)cnc2N)nc2cc(S(C)(=O)=O)ccc21`, 76%.
For `COC(=O)c1ccc(-c2ccc(-c3cccnc3)cc2C)cc1`, the Inhibition was determined as 98%.
With `O=C(Nc1ccc(CN2CCOCC2)cc1)c1ccc(-c2cc(Cl)ccc2Cl)o1` the figure was 13%; with `CC(C)CCN1CCC(Oc2cccc(NC(=O)c3ccc(C(F)(F)F)cc3)c2)CC1.O=C(O)C(F)(F)F`, 6%; with `COCCN1CCC(C(=O)NCC(C)(C)c2nc(-c3ccc(Br)c(O)c3)c(-c3ccncc3)[nH]2)CC1.Cl`, 6%.
With `Br.CC1(C)NC(N)=NC(=N)N1OCCOc1ccc2ccccc2c1` the figure was 96%.
Compound `COc1ccc2c(NN=Cc3ccccc3Cl)ccnc2c1` returned an Inhibition of 46%.
With `COc1cc(NC(=O)/C=C/c2cc3ccccc3n2C)ccc1OCCN(C(C)C)C(C)C.Cl` the figure was 68%; with `COc1ccc(OC)c2c1CCN(CCN1CCC(C(=O)Nc3ccc(C(=O)Nc4ccc(Cl)cc4)cc3)CC1)C2`, 100%.
Regarding `O=C(c1ccco1)N1CCN(c2ccc([N+](=O)[O-])c(NC3CC3)c2)CC1`, the Inhibition was determined as 99%.
Under `COc1cc2nc(NCC3CCN(C(=O)c4ccc(-c5ccc(C(=O)N(C)C)cc5C)cc4)CC3)nc(N)c2cc1OC` stands 34%.
Under `CCOC(=O)c1c(SCc2cccc(F)c2F)[nH]c2ccccc2c1=O` stands 95%; under `COc1ccc(-c2c3c(=O)n(C)c(=O)n(C)c3c3nnc4ccccc4n23)cc1`, 86%.
Under `O=C(O)C(F)(F)F.c1ccc2[nH]c(-c3ccc(-c4ccc(CN5CCCCC5)cc4)cc3)nc2c1` stands 100%; under `CC1CCCN1Cc1ccc(-c2ccc3c(=O)cc(CCc4cccc(F)c4F)n(CC(=O)N(C)Cc4ccc(-c5ccc(C(F)(F)F)cc5)cc4)c3n2)cc1.O=C(O)C(O)C(O)C(=O)O` (stereo unspecified), 91%; under `Cc1ccc2[nH]c(-c3cc(-c4ccc(CO)cc4)cnc3N)nc2c1.O=C(O)C(F)(F)F`, 6%.
Turning to `COc1ccc2nc3ccccc3c(NCCN3CCN(C)CC3)c2c1`, the Inhibition came out at 10%.
Under `O=C(O)C(F)(F)F.O=[N+]([O-])c1cccc(CNCC2CCC(CNCc3cccc([N+](=O)[O-])c3)CC2)c1` (stereo unspecified) stands 76%.
`Cc1ccccc1C1CCN(c2ccc(NC(=O)c3ccc(Cl)nc3)cc2)CC1.O=C(O)C(F)(F)F` had an Inhibition of 82%.
The compound `O=C(Nc1cccc(-c2cccc(-c3nc4ccccc4[nH]3)c2)c1)c1csnn1` yielded an Inhibition of 27%.
Turning to `Nc1cc(/C=C/c2ccc([N+](=O)[O-])s2)nc2ccccc12`, the Inhibition came to 48%.
Compound `COc1ccc(NC(=O)[C@H](Cc2ccccc2)Nc2cc(C)nc(NCCc3ccccc3OC)n2)cc1.O=C(O)C(F)(F)F` displayed an Inhibition of 83%.
`COc1cccc(CNC(=O)c2ccnc(-c3cccc(CN(C)C4CCN(C)CC4)c3)c2)c1.O=C(O)C(F)(F)F` came in with an Inhibition of 46%.
`NC1=NC2(CCCCC2)N(OCCCCCCCCNc2nc(N)nc(N)n2)C(N)=N1.O=C(O)C(F)(F)F` showed an Inhibition of 99%.
In turn, `O=C(/C=C/C=C/c1ccc(Cl)c(Cl)c1)NCCCCCN1CCCC2CCCCC21` (stereo unspecified) gave an Inhibition of 48%.
Under `COc1cccc(CN2CCCC(COC(c3ccc(F)cc3)c3ccc(F)cc3)C2)c1O` (stereo unspecified) stands 100%.
Under `CCNC(=O)Nc1ccc(N(C)c2ccnc(Nc3ccc(CS(C)(=O)=O)cc3)n2)cc1.Cl` stands 99%.
`CC(C)c1ccc(-c2noc(SCC(=O)N(C)c3ccc(F)cc3)n2)cc1` displayed an Inhibition of 77%.
In the case of `Cc1cc2nc(-c3cc(Br)ccc3O)c(-c3cc(Br)ccc3O)nc2cc1C`, the Inhibition stood at 12%.
Under `O=C(Cn1c(CCc2cccc(F)c2F)cc(=O)c2ccccc21)N(CCN1CCCCC1)Cc1ccc(-c2ccc(C(F)(F)F)cc2)cc1.O=C(O)C(O)C(O)C(=O)O` stands 59%; under `COC(=O)CC[C@H](NC(=O)[C@H](C)NC(=O)OC(C)(C)C)C(=O)OC` (Boc-Ala-Glu(OMe)-OMe), 0%; under `Cl.NCCCOc1cnc(-c2ccccc2)c2nc(-c3nonc3N)n(CCc3ccccc3)c12`, 86%.
